Compound activity from PubChem BioAssay.
rCAG RNA binder: molecules binding r(CAG) RNA repeats; r(CAG) RNA repeat, TO-PRO-1 dye displacement fluorescence; inhibition, % at 3 µM; hit rate 1.3% among 370,000; AID 651821;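 active = inhibition above the plate cutoff, the mean of all test compounds on that plate plus 3 SD, cut at about 35% in these data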;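 also: 0% = DMSO alone and 100% = 100 µM mitoxantrone as full dye displacement; higher means more dye released from RNA so lower well fluorescence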
UHRF1 MBD2 ctr: blocks human UHRF1 binding to methylated DNA; Q96T88; UHRF1 binding to methylated oligo, TR-FRET; inhibition, % at 4.4 µM; hit rate 0.75% among 370,000; AID 687016; in the data active = inhibition above about 21%;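 also: UHRF1 SRA domain binding a hemimethylated CpG hairpin DNA probe; 0% = median of test compound wells and 100% = reference inhibitor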
PRMT1 FP inh: blocks human protein arginine methyltransferase 1; Q99873; recombinant PRMT1, activity-based probe fluorescence polarization; inhibition, % at 2.79 µM; hit rate 1.3% among 370,000;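 active = inhibition above about 21% made by adding two undisclosed values, limit read from the data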
MBD2 DNA inh: blocks human MBD2 binding to methylated DNA. Q9UBB5. TR-FRET, MBD2 binding to methylated oligonucleotide. inhibition, % at 4.4 µM. hit rate 0.31% among 370,000. AID 686964; in the data active = inhibition above about 13%
ABHD5 PLIN5 PPI: inhibitors of human ABHD5-perilipin-5 interaction; Split G. princeps luciferase complementation, luminescence, 4 h; Q00G26+Q8WTS1; hit rate 0.78% among 360,000; inhibition, % at 4 µM;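 active = inhibition above the mean inhibition across every tested compound plus 3 SD, cut at about 22% in these data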;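 also: 0% = DMSO only wells and the 100% control is not disclosed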
LEDGF integ inh: blocks HIV-1 LEDGF/p75-dependent DNA integration | hit rate 0.64% among 370,000 | inhibition, % at 3.7 µM | TR-FRET IN-LEDGF/p75 DNA integration, Eu/Cy5;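 active = inhibition above the screen-wide mean plus 3 SD, cut at about 13% in these data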;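 also: signal is the Cy5 over europium emission ratio at 671 and 618 nm; 0% = plate median of compound wells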
rCAG binder conf: r(CAG) RNA repeat binding, confirmation | TO-PRO-1 dye displacement fluorescence | AID 652065 | shares compounds with rCAG RNA binder | inhibition, % at 3 µM | hit rate 70% among 4,300;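 active = inhibition above a per-plate cutoff, the mean inhibition of sample wells plus 3 SD, cut at about 35% in these data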;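 also: loss of TO-PRO-1 fluorescence as compound displaces dye from 1x1 AA loop RNA; 0% = DMSO only wells and 100% = 100 µM mitoxantrone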
DNA CAG counter: disrupts DNA CAG TO-PRO-1 complex, flagging rCAG hits; shares compounds with rCAG RNA binder; d(CAG) DNA oligo TO-PRO-1 dye displacement, fluorescence; inhibition, % at 3 µM; hit rate 94% among 4,300; AID 652068;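 active = inhibition above its plate's cutoff, the mean test-well inhibition plus 3 SD, cut at about 4.8% in these data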;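 also: 0% = DNA dye mix with DMSO and 100% = 100 µM mitoxantrone; hits displace the dye from DNA and so lower well fluorescence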
Starred values were filed as active, the others as inactive; x = no result given. Only some compounds are listed: those with a hit (about 4.1% of all), similar ones and a draw of the others.

SMILES	rCAG RNA binder	UHRF1 MBD2 ctr	PRMT1 FP inh	MBD2 DNA inh	ABHD5 PLIN5 PPI	LEDGF integ inh	rCAG binder conf	DNA CAG counter
CC(=O)c1ccc(NC(=O)Nc2sc(NS(=O)(=O)c3ccccc3)nc2C)cc1	38*	0	3	1	-4	-2	22	8.2*
COCc1[nH]nc2c1C(c1ccc(F)cc1)NC2=O (configuration not stated)	3	1	-4	1	x	-1	x	x
COc1ccc(N(Cc2ccccc2)S(=O)(=O)c2cc(C(=O)O)ccc2Cl)cc1	53*	0	0	-2	1	6	42*	8.9*
Cc1ccc(S(=O)(=O)N/N=C2/CC(c3ccccc3)Oc3ccccc32)cc1[N+](=O)[O-] (configuration not stated)	42*	9	10	2	-12	2	76*	37*
O=C(NC1CC1)c1c[nH]c2ccc(S(=O)(=O)Nc3cccc(C(F)(F)F)c3)cc2c1=O	36*	0	1	5	1	2	30	6.0*
O=S(=O)(O)c1ccc(N2N=C(c3ccccc3)CC2c2ccccc2)cc1 (configuration not stated)	79*	2	3	2	7	10	56*	19*
CCN(C(=O)[C@@H](C1CC1)[C@@H](O)c1ccc(Cl)cc1)c1ccccc1	-3	-2	1	-3	x	3	x	x
CCOc1ccc(Nc2nc(Cc3nnc(SCC(=O)O)o3)cs2)cc1	46*	-1	15	0	-20	3	29	9.0*
N=C1SCC(=O)N1c1ccccc1Cl	1	4	4	2	-2	-2	x	x
Cc1ccc(S(=O)(=O)N2[C@@H](c3ccccc3)C(C(=O)O)=CC[C@H]2c2ccc(C(C)C)cc2)cc1	81*	4	6	8	-2	5	78*	41*
CCCC1CCC2(CCCN2CCOC(=O)Nc2ccccc2)CC1 (configuration not stated)	x	-3	-3	2	x	-1	x	x
O=C(O)c1cccc(Nc2ccc3nonc3c2[N+](=O)[O-])c1	2	0	13	2	-5	-1	x	x
Brc1cccc(-c2nc3ccc(Br)cn3c2Cc2ccccc2)c1	49*	4	4	2	-10	-2	12	6.2*
Cc1cc(NS(=O)(=O)c2ccc(NC(=O)C(C)Oc3cc(C)c(Cl)c(C)c3)cc2)no1 (configuration not stated)	69*	1	-4	0	-1	0	66*	28*
O=C(O)c1ccc(Cl)c(S(=O)(=O)Nc2cccc(C(=O)Nc3cccc(C(F)(F)F)c3)c2)c1	39*	1	0	3	-3	-2	24	7.9*
Clc1ccc(-c2cc(-c3nnc4sc(Cc5cccs5)nn34)[nH]n2)cc1	24	1	1	2	x	4	x	x
CCOC(=O)/C(C#N)=C\c1ccc2c(c1)OCO2	2	1	0	0	-3	0	x	x
O=c1[nH]c2ccc(S(=O)(=O)N3CCN(c4ccccc4F)CC3)cc2s1	35*	0	-5	4	-1	-5	22	5.2*
Cc1ccc(S(=O)(=O)Nc2nc(C)c(C(=O)NNS(=O)(=O)c3cc(C)ccc3C)s2)cc1	54*	1	2	-1	-4	0	59*	22*
CN(C)c1ccc(/C=C/c2c([N+](=O)[O-])c(=O)n(C)c(=O)n2C)cc1	0	-14	-2	-16	-1	1	x	x
CCCCC1(CO)C(=O)N(c2ccccc2)N(c2ccccc2)C1=O	1	1	9	1	-1	-2	x	x
COc1ccc(/C=N/NC(=O)c2[nH]c3ccc(Cl)cc3c2-c2ccccc2)c(C(=O)O)c1OC	64*	-2	-5	1	-5	3	66*	25*
CC1(C(=O)NS(=O)(=O)c2ccc(F)cc2F)CCN1C(=O)c1ccccc1CCc1ccccc1 (configuration not stated)	51*	1	1	3	0	4	43*	10*
COc1ccc(NC(=O)Nc2nc3ccccc3s2)cc1	48*	0	0	2	-6	-4	15	18*
O=S1(=O)CCSC[C@@H](CN2CCN(c3ccccc3)CC2)N1	0	-2	-4	4	x	-1	x	x
SMILES	rCAG RNA binder	UHRF1 MBD2 ctr	PRMT1 FP inh	MBD2 DNA inh	ABHD5 PLIN5 PPI	LEDGF integ inh	rCAG binder conf	DNA CAG counter
O=C(CCN1C(=O)S/C(=C/c2ccccc2)C1=O)Nc1ccc(O)c(C(=O)O)c1	56*	2	12	0	14	-7	40*	14*
NCCCCc1ccc2ccc3cccc4ccc1c2c34	20	-2	-1	-2	7	-6	x	x
O=C(O)COc1ccc(C=C2SC(=S)N(c3ccccc3)C2=O)cc1	7	1	-2	-1	4	1	x	x
Cn1c(=O)c2[nH]c(SCC(=O)N3CCN(c4cccc(C(F)(F)F)c4)CC3)nc2n(C)c1=O	11	0	1	0	x	0	x	x
O=C1NCCCC2c3cc(O)c4ccccc4c3OC12N1CCCCC1 (configuration not stated)	8	4	15	-3	x	13	x	x
O=C(O)C/C(=C\c1cc2c(cc1Br)OCO2)c1nc2ccccc2s1	35*	1	4	0	8	3	36*	9.5*
Cc1nc(SC(C)C(=O)Nc2cccc(C(F)(F)F)c2)c2c(C)c(C(=O)O)sc2n1 (configuration not stated)	37*	2	-1	-5	-2	7	60*	21*
COC(=O)C1=C(C)NC(=O)NC1c1ccc(-c2ccc(Cl)cc2)o1 (configuration not stated)	1	-2	4	1	4	2	x	x
CS(=O)(=O)c1ccc2nc(NC(=O)Nc3ccc(Cl)cc3)sc2c1	60*	0	-4	-3	1	-3	54*	34*
CCc1nnc(NS(=O)(=O)c2ccc(NCc3ccccc3O)cc2)s1	15	-1	-1	4	0	-2	x	x
CC(=O)NS(=O)(=O)c1ccc(N=c2ssc3c2-c2cc(C)ccc2NC3(C)C)cc1	48*	5	1	-2	-4	0	45*	16*
Cc1ccc(-n2c(O)c(C=Nc3ccccc3-c3n[nH]c(=S)[nH]c3=O)c3ccccc3c2=O)cc1C	77*	-3	19	0	8	-1	81*	48*
CC(Oc1ccc(Cl)cc1Cl)C(=O)NC1=NN(c2ccccc2)C(=O)C1 (configuration not stated)	58*	-11	-2	-7	-19	2	53*	25*
Oc1ccccc1CNc1cnc2ccccc2c1	3	-4	10	-9	-12	2	x	x
